# Sampled rows, rich in hits. Any-hit rate of the full collection: about 11%.
# Sm TGR inh: blocks Schistosoma mansoni thioredoxin glutathione reductase; Q962Y6; purified TGR, DTNB reduction, TNB absorbance 405 nm; Potency, µM (highest dose often 114 µM), for the others: at the highest dose activity change, negative = inhibition, usual class: inhibitors; actives 3% (n = 360,000); AID 485364; also: % is scaled to controls: 0 for no effect and ±100 for the full control effect; nearly all actives have a fitted effect of over 60% in size
#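 TGR 20 nM + NADPH 100 uM (dispensed conc.), cpd preinc 15 min RT; start with NADPH (500 uM addition) then DTNB (15 mM addition). Kinetic TNB absorbance, 405 nm filter. Four-parameter Hill fit across titration.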
# Pf growth 48h: P. falciparum growth inhibition at 48 hours (one generation). P. falciparum luciferase growth in erythrocytes, 48 h. Potency, µM (highest dose often 28.7 µM), for inactives: at the top dose activity change, negative = inhibition, usual class: inhibitors. actives 5.9% (n = 310,000); also: % is scaled to controls: 0 for no effect and ±100 for the full control effect
#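 Luciferase-expressing P. falciparum in infected erythrocytes (2% hematocrit, 0.1% parasitemia final) in RPMI 1640/0.5% Albumax were exposed to compound for 48 hours at 37 C, 5% CO2; growth read as luminescence.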
# AMA1-RON2 inh: disrupts binding of P. falciparum AMA1 to RON2. AlphaScreen AMA1-biotinylated RON2 peptide binding. Potency, µM (doses to about 58.2 µM), inactives show at the top dose activity change, negative = inhibition, usual class: inhibitors. actives 0.2% (n = 360,000). AID 720542;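 also: 0% = vehicle wells and -100% = peptide control; nearly all actives have a fitted effect of over 45% in size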
#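 AMA1 (3D7) with his tag at 25 nM final met compounds first, then biotinylated RON2 peptide at 25 nM; detection used donor plus acceptor beads, 10 µg/mL apiece, read by AlphaScreen after 30 min at room temperature.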
# NS1 inh: influenza NS1 inhibition; AID 2326; Potency, µM (top dose mostly 46.1 µM), for inactives: at the top dose activity, positive = more growth; actives 0.4% (n = 270,000); calls by dose curve; also: actives are rising curves; nearly all actives have a fitted effect of over 50% in size
#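 Growth recovery, yeast-based: influenza A NS1 expressed in S. cerevisiae causes slow growth, and suppressors are detected by OD600. The parent strain without NS1 is used as positive control.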
# Pf growth 96h: P. falciparum growth inhibition at 96 hour, primary screen for plastid delayed-death inhibitors; AID 504834; actives 6.9% (n = 320,000); Potency, µM (top dose mostly 28.7 µM), inactives show at the top dose activity change, negative = inhibition, actives largely listed as inhibitors; P. falciparum luciferase reporter growth, 96 h; also: % is scaled to controls: 0 for no effect and ±100 for the full control effect
#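 Parasite growth measured via integrated firefly luciferase reporter in P. falciparum. Infected erythrocytes at 2% hematocrit, 0.05% parasitemia final were treated 96 hours at 37 C under 5% CO2, and luminescence was read.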
# Active calls of the source: *; ? = inconclusive; nt = no result given. Unless noted, calls follow the shape of the dose curve; as a rule, active = well fitted curve in the direction sought with a large enough effect; inconclusive = small, poorly fitted or top-dose-only effect, or another doubt; inactive = no such curve, though single readings can be large; an effect the other way counts as inactive or inconclusive. Potency is read from the fitted curve at half-maximal effect.
SMILES,Sm TGR inh,Pf growth 48h,AMA1-RON2 inh,NS1 inh,Pf growth 96h
O=C(CCl)NCCCN(C(=O)C(Cl)Cl)c1ccc([N+](=O)[O-])cc1,28µM*,6.6µM*,0%,4%,7.4µM*
O=S(=O)(c1ccc(F)cc1)N(CC(O)Cn1c2ccccc2c2ccccc21)c1ccccc1 (stereo not given),-2%,nt,nt,nt,nt
COCCn1c(C)cc(O)c(C(c2ccc(Cl)cc2)N2CCCCC2)c1=O (stereo not given),10µM*,nt,nt,nt,nt
Cc1cc(NC(=O)CSc2ccc3nnc(-c4cccc(F)c4)n3n2)no1,-1%,1.9µM*,-1%,-1%,?
CC(C)NCC(O)c1ccccc1Cl (stereo not given),nt,7.6µM*,nt,nt,12µM*
O=C(CSc1ccc2nnc(-c3ccccn3)n2n1)Nc1ccccc1,10%,13µM*,-16%,7%,?
CC12CCC(C(=O)N(CSC(=S)N/N=C\c3ccccc3O)C1=O)C2(C)C (stereo not given),20µM*,10µM*,20µM*,28%,?
Cc1c2c(=O)n(-c3nc4ccccc4s3)nc-2cc(O)n1Cc1ccccc1,-7%,2.9µM*,71%,15%,2.9µM*
Cn1cc(CNCC2CCCO2)c(-c2ccc(Oc3ccccc3)cc2)n1 (stereo not given),0%,?,24%,3%,-27%
CC(=O)Nc1ccc(OC(=O)c2cccnc2)cc1,1%,?,-12%,-4%,1.2µM*
CCC(C)c1ccc(NC(=O)CN(C)CC(=O)Nc2cccc(OC)c2)cc1 (stereo not given),5%,12µM*,-4%,nt,?
COc1ccc(CNC(=S)Nc2cccc(OC)c2)cc1,0%,0%,-2%,10%,?
O=C(Cc1ccccc1)NNc1c2ccccc2nc2ccccc12,-3%,-12%,4%,-15%,81%
Cc1c(C(=O)N2CCN(c3ccccn3)CC2)oc2c(F)cccc12,-28%,10µM*,-7%,-44%,2.3µM*
CCCS(=O)(=O)c1nc(S(=O)(=O)c2ccc(C)cc2)c(N2CCC(C)CC2)s1,-5%,?,24%,-1%,15µM*
COc1ccccc1-c1cc(C(=O)N/N=C/c2cccs2)c2ccccc2n1,-5%,nt,5%,16%,4.1µM*
COc1ccc(C(CNC(=O)c2oc3c(Cl)cccc3c2C)N2CCCC2)cc1 (stereo not given),0%,?,5%,nt,10µM*
COc1cc(N[C@@H](C)CCCN)c2ncccc2c1,nt,0.81µM*,nt,nt,0.57µM*
CC[C@H](C)[C@H]1O[C@]2(CC[C@@H]1C)C[C@@H]1C[C@@H](C/C=C(\C)[C@H](O[C@@H]3C[C@H](OC)[C@H](O[C@@H]4C[C@H](OC)[C@@H](O)[C@H](C)O4)[C@H](C)O3)[C@@H](C)/C=C/C=C3\CO[C@@H]4[C@H](O)C(C)=C[C@@H](C(=O)O1)[C@]34O)O2,nt,1.2µM*,nt,nt,4.8µM*
O=C(Nc1cccc(-c2csc(-c3ccccc3)n2)c1)c1cccs1,-3%,nt,3%,-1%,0.33µM*
CCCCN(CC)c1nc(N)c(C#N)c(CC#N)c1C#N,-11%,nt,6%,8%,3.3µM*
CCOc1ccc(-c2nnc(SCC(=O)Nc3ccc(C)cc3C)o2)cc1,-5%,nt,nt,nt,nt
Cc1ccccc1NC(=O)c1cnc2ccccn2c1=O,13%,44%,0%,-54%,6.6µM*
CN(C)c1ccc(C2Nc3cccc4cccc(c34)N2)cc1,32µM*,nt,-8%,0%,3.7µM*
C#CCN1CCN(c2cccc(C(F)(F)F)c2)CC1,-3%,35%,5%,nt,20%
SMILES,Sm TGR inh,Pf growth 48h,AMA1-RON2 inh,NS1 inh,Pf growth 96h
COc1cc(OC)c2ccc(=O)oc2c1C(CCN1CCCCC1)c1ccc(N(C)C)cc1 (stereo not given),-22%,?,-26%,-10%,?
COc1cc(OC)cc(C(=O)Nc2ccc3nc4n(c(=O)c3c2)CCCC4)c1,-14%,?,-1%,-1%,14%
Cc1ccc(NC2CCCN(C(=O)c3ccnc(Cl)c3)C2)cc1C (stereo not given),-32%,2%,-10%,0%,118%
O=C1C2CCCN2C(c2cccc(Cl)c2)N1c1ccccn1 (stereo not given),6%,-1%,1%,?,2%
O=[N+]([O-])c1cc(S(=O)(=O)/N=C(/c2ccccc2)N2CCOCC2)ccc1Cl,45µM*,6%,-14%,nt,0%
Cc1[nH]c2ccccc2c1C(O)CN1CCC2(CC1)OCCO2 (stereo not given),16µM*,-7%,-5%,0%,10%
CCCS(=O)(=O)c1c(S(=O)(=O)CCC)c2cc(C(C)(C)C)ccn2c1C(=O)c1ccccc1,-10%,nt,nt,nt,nt
Cc1cc(C)nc(NS(=O)(=O)c2ccc(NCN3C(=O)c4ccccc4C3=O)cc2)n1,nt,nt,3%,nt,nt
CCOc1cc(CNc2ccc3cn[nH]c3c2)ccc1OC,-4%,nt,-11%,26%,13µM*
COc1cc(C(=O)Nc2ccc3nc4n(c(=O)c3c2)CCCC4)ccc1Br,-7%,8.3µM*,7%,2%,-3%
CCOC(=O)Nc1sc2c(c1C#N)CCC(C)C2 (stereo not given),-1%,114%,-1%,-8%,?
CCOC(=O)c1c(NC(=O)c2ccc(S(=O)(=O)N(CC(C)C)CC(C)C)cc2)sc2c1CCN(CC)C2,1%,nt,nt,nt,nt
COc1ccc(-c2cc(C(=O)N/N=C(\C)c3ccco3)c3ccccc3n2)c(OC)c1,-10%,9.3µM*,78%,15%,13µM*
N#Cc1c(-c2cccs2)cc(-c2cccnc2)nc1N,5%,0%,25%,-27%,nt
Cc1cnn(C(=O)Cn2nc(C(F)F)c(Br)c2C)c1,-3%,0%,-1%,nt,-1%
CCc1c(C)c(C#N)c2nc3ccccc3n2c1NC,14%,-12%,1%,3%,-17%
CC(=O)NCC(=O)OCC(=O)c1ccc(C)c(C)c1,3%,14%,-9%,1%,27%
CCCOc1cccc(NC(=O)c2c(-c3ccccc3)noc2C)c1,-2%,14%,-1%,-35%,-3%
COC(=O)NNC(=O)CCCOc1ccc(Cl)cc1Cl,7%,1%,2%,7%,38%
CN(C)C(=O)Oc1ccc(OCc2n(C)c3ccccc3[n+]2C)cc1,-8%,?,-9%,8%,2.3µM*
O=C(NCC1CCCO1)C1CCN(S(=O)(=O)c2cc(Cl)ccc2Cl)CC1 (stereo not given),-7%,-5%,16%,4%,-1%
Cc1cccc(C2c3[nH]c4ccccc4c3CCN2C(=O)CN2CCOC2=O)n1 (stereo not given),-19%,28%,-2%,0%,?

# Screens (PubChem)
